# Several values for one entry are separate records, joined by “and”; a condition that tells them apart may be missing. Equal values may be shown once. Inconclusive results are not listed. Some structures have more than one record in an assay (separate samples or runs), and their calls can disagree. Activity calls are given as the source filed them. Rule for the calls: active = hit-call score of the fitted dose curve at least 0.9, where 1 is the maximum; inconclusive = response in the unintended direction; inactive = score below 0.9.
# Tests used:
# [1] = read-out: ABC Transporter (ABCB1), ABCB1 (gene 5243); test: CLD_ABCB1_6hr: CellzDirect (CLD) Gene Expression Assay for ABC Transporter (ABCB1) at 6 hours (AID 2283659);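 note: hits raise ABCB1 transcript above the DMSO vehicle baseline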
# Procedure, shortened: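 Primary human hepatocytes (two donor preparations) dosed daily for two days with chemicals at multiple concentrations, 0.2% DMSO vehicle; harvested 6 h post-dose. ABCB1 mRNA induction quantified by qNPA chemiluminescence; gain-of-signal fitted versus DMSO.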
# [2] = Tanguay_ZF_120hpf_TR_legacy: (Legacy) Oregon State University Tanguay Lab 120 Hour Post-fertilization zebrafish Assay for Touch Response (AID 2283667)
# Procedure, shortened: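 5D WT embryos; static exposure to 120 hpf, 28C, sealed/dark; DMSO 0.64% v/v final. TR scored present/absent; dead embryos excluded. Pos ctrl 5uM trimethyltin chloride.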
# [3] = read-out: Broad substrate specificity ATP-binding cassette transporter ABCG2 (Homo sapiens) (UniProt Q9UNQ0); test: CLD_ABCG2_6hr: CellzDirect (CLD) Gene Expression Assay for ABC Transporter (ABCG2) at 6 hours (AID 2283660)
# Procedure, shortened: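 Primary human hepatocytes dosed daily with chemicals at multiple concentrations (0.2% DMSO vehicle), harvested 6 h after dosing. ABCG2 mRNA induction read by quantitative nuclease protection assay (qNPA) chemiluminescence; gain of signal fitted against DMSO baseline.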
# [4] = read-out: alkyl and aryl transferase (GSTA2), GSTA2 (gene 2939); test: CLD_GSTA2_6hr: CellzDirect (CLD) Gene Expression Assay for alkyl and aryl transferase (GSTA2) at 6 hours (AID 2283666)
# Procedure, shortened: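 Primary human hepatocytes from two donor preparations were dosed daily with fresh compound at multiple concentrations, 0.2% DMSO vehicle. GSTA2 mRNA was measured at 6 hours by qNPA chemiluminescence; induction fitted relative to DMSO, with cytotoxicity flagged morphologically.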
# [5] = read-out: organic anion transporter (SLCO1B1), SLCO1B1 (gene 10599); test: CLD_SLCO1B1_6hr: CellzDirect (CLD) Gene Expression Assay for organic anion transporter (SLCO1B1) at 6 hours (AID 2283668);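 note: active means mRNA induction above DMSO baseline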
# Procedure, shortened: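 Primary human hepatocytes dosed daily with test chemicals (multiple concentrations) in 0.2% DMSO vehicle; harvested at 6 h. SLCO1B1 mRNA quantified by qNPA chemiluminescence, fitted as gain-of-signal versus DMSO; cytotoxicity from phase-contrast morphology flagged alongside.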
# [6] = CLD_ACTIN_24hr: CellzDirect (CLD) Gene Expression Assay for Baseline Control (Actin) at 24 hours (AID 2283670)
# Procedure, shortened: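 Primary human hepatocytes dosed over multiple concentrations with 0.2% DMSO vehicle; actin mRNA measured at 24 h by qNPA chemiluminescence. Background control endpoint, fitted as gain of signal versus DMSO.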
# [7] = tested on: Thyroperoxidase (TPO), gene 54314; test: CCTE_Simmons_AUR_rTPO: CCTE's Amplex UltraRed Assay for Thyroperoxidase (TPO) Inhibition, Simmons Lab (AID 2283662);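 for AC50: potency for loss of signal meaning inhibition of peroxidase activity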
# Procedure, shortened: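 Rat thyroid microsomes (5 ug protein) were incubated with test compound (8 concentrations, 5 nM–87.5 uM final, 0.5% DMSO), 25 uM Amplex UltraRed and 300 uM H2O2 in 200 mM phosphate buffer for 30 min at 37C in the dark; fluorescence read at 544/590 nm.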
# [8] = read-out: xenobiotic metabolism (CYP2C9), CYP2C9 (gene 1559); test: CLD_CYP2C9_6hr: CellzDirect (CLD) Gene Expression Assay for xenobiotic metabolism (CYP2C9) at 6 hours (AID 2283664)
# Procedure, shortened: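 Primary human hepatocytes dosed daily with test chemicals at multiple concentrations; harvested at 6 h. CYP2C9 mRNA induction measured by qNPA chemiluminescence. Gain of signal fitted against 0.2% DMSO vehicle; cytotoxicity annotated from phase-contrast morphology.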
# [9] = read-out: sulfotransferase (SULT2A), SULT2A1 (gene 6822); test: CLD_SULT2A_6hr: CellzDirect (CLD) Gene Expression Assay for sulfotransferase (SULT2A) at 6 hours (AID 2283669);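 note: hits raise transcript level above the DMSO vehicle baseline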
# Procedure, shortened: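 Primary human hepatocytes from two donor preparations were dosed daily with chemicals or 0.2% DMSO and harvested at 6 h. Transcript induction read by qNPA chemiluminescence, fitted for gain of signal relative to DMSO; morphology-based cytotoxicity annotated.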
# [10] = read-out: xenobiotic metabolism (CYP1A1), CYP1A1 (gene 1543); test: CLD_CYP1A1_6hr: CellzDirect (CLD) Gene Expression Assay for xenobiotic metabolism (CYP1A1) at 6 hours (AID 2283661);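 note: potency for transcript induction above DMSO vehicle baseline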
# Procedure, shortened: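 Primary human hepatocytes from two donors, compound versus 0.2% DMSO vehicle. CYP1A1 mRNA measured 6 h after dosing by quantitative nuclease protection assay with chemiluminescent read-out; induction fitted relative to DMSO, cytotoxicity flagged by microscopy.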
# Chain of Broad substrate specificity ATP-binding cassette transporter ABCG2 (Homo sapiens) (Q9UNQ0 whole entry, looked up): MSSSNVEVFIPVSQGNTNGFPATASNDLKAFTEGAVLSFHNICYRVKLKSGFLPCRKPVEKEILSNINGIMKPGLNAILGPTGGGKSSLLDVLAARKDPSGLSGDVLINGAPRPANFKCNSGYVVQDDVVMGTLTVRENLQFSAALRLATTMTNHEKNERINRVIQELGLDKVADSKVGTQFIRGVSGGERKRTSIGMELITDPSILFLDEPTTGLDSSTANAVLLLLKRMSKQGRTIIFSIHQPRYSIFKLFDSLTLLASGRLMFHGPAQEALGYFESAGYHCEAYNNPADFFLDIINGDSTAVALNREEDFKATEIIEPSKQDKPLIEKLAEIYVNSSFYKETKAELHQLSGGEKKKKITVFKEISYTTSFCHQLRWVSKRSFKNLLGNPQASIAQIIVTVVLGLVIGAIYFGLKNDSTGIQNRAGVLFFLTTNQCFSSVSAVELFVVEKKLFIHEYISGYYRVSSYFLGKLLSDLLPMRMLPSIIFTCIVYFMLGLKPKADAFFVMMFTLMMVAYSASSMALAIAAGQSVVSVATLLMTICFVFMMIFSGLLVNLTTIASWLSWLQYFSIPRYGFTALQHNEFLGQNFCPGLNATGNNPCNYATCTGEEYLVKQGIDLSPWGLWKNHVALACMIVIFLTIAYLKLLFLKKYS
structure (smiles),measurement,setting,value
O=C(O)C(F)(F)C(F)(F)C(F)(F)C(F)(F)C(F)(F)C(F)(F)C(F)(F)F,outcome,[1],inactive
Clc1ccccc1-c1nnc(-c2ccccc2Cl)nn1,outcome,[1],inactive
O=[N+]([O-])/N=C1\NCCN1Cc1ccc(Cl)nc1,outcome,[2],inactive
O=[N+]([O-])c1c(Cl)c(Cl)c(Cl)c(Cl)c1Cl,outcome,[3],inactive
same,outcome,[4],inactive
same,outcome,[5],inactive
same,outcome,[6],inactive
CNC(=O)CSP(=S)(OC)OC,AC50,[7],7.2 µM (active)
same,outcome,[8],inactive
same,outcome,[4],inactive
same,outcome,[5],inactive
same,outcome,[6],inactive
C#CCN1C(=O)COc2cc(F)c(N3C(=O)C4=C(CCCC4)C3=O)cc21,outcome,[4],inactive
same,outcome,[5],inactive
CCS(=O)(=O)c1cccnc1S(=O)(=O)NC(=O)Nc1nc(OC)cc(OC)n1,outcome,[3],inactive
same,outcome,[4],inactive
same,outcome,[5],inactive
same,outcome,[6],inactive
Oc1cc(Cl)ccc1Oc1ccc(Cl)cc1Cl,AC50,[7],36.3 µM (active) and 21.6 µM (active) and 43.6 µM (active)
same,outcome,[7],inactive
same,outcome,[8],inactive
same,outcome,[4],inactive
same,outcome,[5],inactive
same,outcome,[6],inactive
O=S(=O)(O)C(F)(F)C(F)(F)C(F)(F)C(F)(F)C(F)(F)C(F)(F)C(F)(F)C(F)(F)F,outcome,[7],inactive
same,outcome,[9],inactive
Cc1[nH]c(=O)n(C(C)(C)C)c(=O)c1Cl,AC50,[10],20 µM (active)
same,outcome,[8],inactive
same,outcome,[9],inactive
same,outcome,[6],inactive
CCC(C)Nc1c([N+](=O)[O-])cc(C(C)(C)C)cc1[N+](=O)[O-] (configuration not stated),outcome,[3],inactive
same,outcome,[9],inactive
O=C(Nc1ccccc1)Nc1cnns1,AC50,[7],43.8 µM (active)
same,outcome,[4],inactive
same,outcome,[5],inactive
same,outcome,[9],inactive
CC(C)OC(=O)Nc1cccc(Cl)c1,outcome,[3],inactive
same,outcome,[4],inactive
same,outcome,[5],inactive
CCOC1Oc2ccc(OS(C)(=O)=O)cc2C1(C)C (configuration not stated),outcome,[4],inactive
same,outcome,[9],inactive
CC[C@H](C)[C@H]1O[C@]2(C=C[C@@H]1C)C[C@@H]1C[C@@H](C/C=C(\C)[C@@H](O[C@H]3C[C@H](OC)[C@@H](O[C@H]4C[C@H](OC)[C@@H](O)[C@H](C)O4)[C@H](C)O3)[C@@H](C)/C=C/C=C3\CO[C@@H]4[C@H](O)C(C)=C[C@@H](C(=O)O1)[C@]34O)O2 (tested in a mixture with another compound),outcome,[3],inactive
same,outcome,[5],inactive
same,outcome,[9],inactive
same,outcome,[6],inactive
CC1(C)C(C=C(Cl)Cl)C1C(=O)OC(C#N)c1ccc(F)c(Oc2ccccc2)c1 (configuration not stated),outcome,[3],inactive
same,outcome,[4],inactive
same,outcome,[9],inactive
CC(C)(C)C(O)/C(=C\c1ccc(Cl)cc1Cl)n1cncn1 (configuration not stated),outcome,[3],inactive
same,outcome,[4],inactive
same,outcome,[9],inactive
CCOc1nc(NC)nc(NC(=O)NS(=O)(=O)c2ccccc2C(=O)OC)n1,outcome,[3],inactive
same,outcome,[4],inactive
same,outcome,[5],inactive
same,outcome,[9],inactive
same,outcome,[6],inactive
CCCN(CCOc1c(Cl)cc(Cl)cc1Cl)C(=O)n1ccnc1,outcome,[7],inactive
same,outcome,[8],inactive
same,outcome,[9],inactive
CCN(CC)C(=O)SCc1ccc(Cl)cc1,outcome,[4],inactive
same,outcome,[5],inactive
same,outcome,[9],inactive
CC(C)(C)C(O)C(Oc1ccc(Cl)cc1)n1cncn1 (configuration not stated),outcome,[3],inactive
same,outcome,[4],inactive
same,outcome,[9],inactive
ClC1C(Cl)C(Cl)C(Cl)C(Cl)C1Cl (configuration not stated),outcome,[3],inactive
same,outcome,[4],inactive
same,outcome,[9],inactive
COC(=O)c1ccccc1S(=O)(=O)NC(=O)Nc1nc(C)nc(OC)n1,outcome,[5],inactive
same,outcome,[6],inactive
O=C(NC(=O)c1c(F)cccc1F)Nc1ccc(OC(F)(F)C(F)OC(F)(F)F)c(Cl)c1 (configuration not stated),outcome,[8],inactive
same,outcome,[4],inactive
same,outcome,[9],inactive
same,outcome,[6],inactive
N#Cc1c(Cl)c(Cl)c(Cl)c(C#N)c1Cl,AC50,[3],20 µM (active)
same,outcome,[4],inactive
same,AC50,[9],33.5 µM (active)
O=S1OCC2C(CO1)C1(Cl)C(Cl)=C(Cl)C2(Cl)C1(Cl)Cl (configuration not stated),outcome,[3],inactive
same,outcome,[5],inactive
same,outcome,[9],inactive
same,outcome,[6],inactive
Cc1cc(C)nc(NC(=O)NS(=O)(=O)c2ccccc2C(=O)OC2COC2)n1,outcome,[8],inactive
same,outcome,[9],inactive
same,outcome,[6],inactive
[2H]C1([2H])[n+]2ccccc2-c2cccc[n+]2C1([2H])[2H],outcome,[8],inactive
same,outcome,[4],inactive
same,outcome,[5],inactive
same,outcome,[6],inactive
COP(=S)(OC)Oc1ccc(SC)c(C)c1,AC50,[7],34.3 µM (active)
same,outcome,[9],inactive
COc1nn(CSP(=S)(OC)OC)c(=O)s1,AC50,[7],3.7 µM (active)
same,outcome,[5],inactive
